# From PubChem
# PGK inhibitor: inhibitors of T. brucei phosphoglycerate kinase. hit rate 0.043% among 380,000. AID 602233. Potency, µM (top dose mostly 57.5 µM), inactives show at the top dose activity change, negative = inhibition, usual class: inhibitors. PGK/GAPDH coupled, Kinase-Glo luminescence, 60 min. P07378; further: potency means the concentration at half of the fitted maximal effect; nearly all actives have a fitted effect of over 60% in size
# Target sequence (P07378 whole entry, looked up): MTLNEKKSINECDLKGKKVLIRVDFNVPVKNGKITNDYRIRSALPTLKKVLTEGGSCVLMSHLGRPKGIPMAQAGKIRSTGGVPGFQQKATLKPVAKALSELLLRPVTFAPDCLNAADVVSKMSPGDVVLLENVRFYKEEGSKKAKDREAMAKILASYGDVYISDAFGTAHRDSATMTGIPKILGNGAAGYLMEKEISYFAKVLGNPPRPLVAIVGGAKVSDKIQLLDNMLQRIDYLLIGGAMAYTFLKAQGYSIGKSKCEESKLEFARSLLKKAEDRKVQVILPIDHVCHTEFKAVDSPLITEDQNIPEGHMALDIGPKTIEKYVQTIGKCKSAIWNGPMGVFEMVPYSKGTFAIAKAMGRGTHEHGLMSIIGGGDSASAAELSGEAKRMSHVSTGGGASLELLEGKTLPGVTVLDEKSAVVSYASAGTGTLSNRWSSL
#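 Recombinant glycosomal PGK reaction used 1,3-bisphosphoglycerate generated in-well by GAPDH (100nM final) in 100mM TEA pH 7.6, 5mM MgCl2, 0.01% Tween-20. After 60 minutes at room temperature, ATP was read by Kinase-Glo Plus luminescence end-point.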
# GCN5L2 inh: GCN5L2 (KAT2A) acetyltransferase inhibition. GCN5L2 HAT assay, ThioGlo1 CoA-SH fluorescence. Potency, µM (highest dose often 58.9 µM), for inactives: top-dose activity change, negative = inhibition, hits mostly inhibitors. hit rate 0.21% among 390,000. Q92830; further: potency means the concentration at half of the fitted maximal effect
#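 qHTS, 1536-well. 20nM enzyme, pH 7.5 HEPES/EDTA/Tween-20 buffer; 15 min compound preinc., RT. Start: 75uM H3(1-25), 70uM AcCoA, 50uM ThioGlo1. Read Ex340/Em540 at t=0 (autofluorescence flag) and t=20 min.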
# KCNH2 3.1 block: inhibitors of human KCNH2 3.1 potassium channel isoform | U2OS KCNH2 3.1, thallium flux FluxOr; active compounds read low | activity change, % (tested at about 1.8 µM) | hit rate 0.95% among 340,000 | AID 720553;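 active means maximum activity change below -70%; inconclusive means maximum activity change from -70% to -50%; inactive means maximum activity change above -50%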;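 further: thallium influx rate constant from kinetic fluorescence after stimulation buffer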
#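 U2OS cells transduced with KCNH2 3.1 mutant virus (1.77 x 10^8 /mL, 4 h), plated overnight at 37 C, loaded 45 min with FluxOr dye plus Red40 quencher. Thallium flux rate constant from kinetic reads after stimulation buffer, normalised to controls.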
# Pin1 inh: inhibitors of human Pin1; Pin1 FP peptide displacement, HiFluor488, 10 min; hit rate 0.009% among 390,000; Potency, µM (doses to about 115 µM), for the others: top-dose activity, negative = inhibition, actives largely listed as inhibitors; Q13526; active means well fitted inhibition curve with a large enough effect in the polarisation, with a control signal flat, not every such curve was filed as active; inconclusive means small, poorly fitted or top-dose-only effect, or effect the other way, or a change in a side signal; inactive means no such curve, though single readings can be large or run the other way; the % refers to the polarisation; further: potency means the concentration at half of the fitted maximal effect
# Target sequence (Q13526 whole entry, looked up): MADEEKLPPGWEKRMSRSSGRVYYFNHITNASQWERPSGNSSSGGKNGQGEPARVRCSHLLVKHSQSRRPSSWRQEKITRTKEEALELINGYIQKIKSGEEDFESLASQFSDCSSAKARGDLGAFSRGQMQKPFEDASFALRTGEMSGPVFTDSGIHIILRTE
# RGS4 inh: inhibitors of human regulator of G protein signaling 4 | Potency, µM (doses to about 114 µM), without a hit: at the top dose activity change, negative = inhibition, hits mostly inhibitors | Transcreener GDP fluorescence polarization, RGS4-accelerated GTP hydrolysis | P49798 | hit rate 0.039% among 390,000; further: potency means the concentration at half of the fitted maximal effect; nearly all actives have a fitted effect of over 75% in size
#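 MLSMR compounds (23 nl, pin-transferred) preincubated 10 min at room temperature with a 500nM (2x) first reagent, then RGS4 at 900nM (2x) plus Transcreener GDP mix added; fluorescence polarization (620/688 nm) read before and after 90 min at 30 °C.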
# KCNH2 WT inh: blocks the wildtype human KCNH2 potassium channel; Q12809; U2OS, BacMam KCNH2, thallium flux FluxOr; active compounds read low; activity change, % at 1.84 µM; hit rate 0.37% among 340,000;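 active means maximum activity change below -70%; inconclusive means maximum activity change between -70% and -50%; inactive means maximum activity change above -50%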
#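 U2OS cells were transduced with wild-type KCNH2 virus (2.03 x 10^8 / mL) for 4 h at room temperature, then cultured overnight at 37 C. Thallium flux was read with FluxOr dye. Rate constants were normalized to DMSO controls.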
# The depositor's hits bear a star; i = inactive; ? = inconclusive; nt = no result given; ! = not active in a repeat; [ ] = dose if it differs, or a comment. This is a sample that favours compounds with a hit; in the whole collection about 1.2% have one here. Unless noted, the call rests on the fitted dose curve; in most records, active means well fitted curve in the direction sought with a large enough effect; inconclusive means small, poorly fitted or top-dose-only effect, or another doubt; inactive means no such curve, though single readings can be large; an effect the other way counts as inactive or inconclusive. On the % scale 0 is the no-effect control and ±100 the full control effect.
SMILES,PGK inhibitor,GCN5L2 inh,KCNH2 3.1 block,Pin1 inh,RGS4 inh,KCNH2 WT inh
COc1ccc(CNC(=O)CCNS(=O)(=O)c2ccc(Cl)cc2)cc1,-10%,-10%,-8,-4%,26%,-3
Cc1cc(C)nc(NS(=O)(=O)c2ccc(NS(=O)(=O)c3ccccc3)cc2)n1,nt,1%,12,0%,36%,-4
Cc1cc(N2CCN(S(=O)(=O)c3ccccc3)CC2)c2ccccc2n1,nt,-5%,-43,-2%,-8%,-109*
CC1CCCN(S(=O)(=O)c2ccc(N3CCCCS3(=O)=O)cc2)C1 (configuration not stated),-1%,-4%,nt,-2%,29%,nt
CCOn1c(=O)c(-c2ccc(Cl)cc2)[n+]([O-])c2ccccc21,i,-1%,-6,1%,-91%[56.9 µM],-9
COc1ccc(CNCCCn2cnc(C(=O)Nc3ccc(C)c(C)c3)n2)cc1,5%,nt,-86*,3%,13%,4
COc1cc(C(=O)NC(=S)Nc2ccc(NC(=O)c3ccco3)cc2)cc(OC)c1OC,1%,1%,-83*,1%,-14%,1
O=C(O)c1ccccc1-c1c2cc(I)c(=O)c(I)c-2oc2c(I)c(O)c(I)cc12,?,11µM*,-11,?,?,-11
CCOc1ccc(NC(=O)c2cc3sc(Cl)cc3n2CC)cc1,11%,-2%,nt,0%,3%,nt
CN1CCc2c(c3ccccc3n2Cc2ccccc2)C1,-2%,-2%,-77*!,1%,-6%,1
O=C1CC(=O)N(Cc2ccco2)C(=O)N1,5µM*,-17%,10,?,-50%,-4
Cc1ccc(C2c3c(-c4cc(C)ccc4O)n[nH]c3C(=O)N2Cc2ccco2)cc1 (configuration not stated),10%,-24%,nt,?,12%,nt
CC(=O)Nc1ccc(NC(=O)c2sc3nc4n(c(=O)c3c2C)CCCCC4)cc1,-4%,-3%,11,-2%,-32%[56.9 µM],nt
O=C(Nc1cccc(S(=O)(=O)Nc2ccccc2F)c1)c1ccc2ccccc2n1,-11%,?,7,7%,?,-1
CCNc1ncc2nc(-c3cc(F)cc(F)c3)c(=O)n(C[C@H]3CCCO3)c2n1,nt,-12%,nt,nt,nt,nt
CCCCCCCNC(=O)C1(CC2CC(c3cccc(Br)c3)=NO2)CCN(C(=O)CCCCCBr)CC1 (configuration not stated),9%,-9%,-96*,?,21%,-123*
Cc1ccn2c(Cc3ccccc3)c(-c3ccc(Br)cc3)nc2c1,-2%,nt,-74*,nt,nt,-18
Cn1c(=O)c2nc(SCC(=O)Nc3cc(Cl)cc(Cl)c3)n(C)c2n(C)c1=O,0%,1%,nt,-1%,-1%,nt
O=C(c1cnccn1)N1CCC[C@@]2(CCN(c3ccncc3)C2)C1,nt,24%,nt,nt,nt,nt
CCN(C(=O)c1c(C)oc2ncn(CC(C)C)c(=O)c12)c1cccc(Cl)c1,-8%,8%,nt,-11%,-8%,nt
COCCCNC(=O)CSc1nc(-c2cccc(F)c2)[nH]c1-c1ccccc1,i,-10%,nt,18%,-18%,nt
Cc1ccc(CNC(=O)CN2C(=O)C3CCCCN3c3ccc(C(=O)N(C)C)cc32)cc1 (configuration not stated),1%,-12%,nt,?,-14%,nt
Cc1nn(C)c(Cl)c1NC(=O)OCc1ccc(Cl)cc1Cl,-8%,2%,-9,-2%,-8%,4
CCOC(=O)c1ccc(N2N=C(C)/C(=C/C=C/c3ccco3)C2=O)cc1,6%,-13%,12,-11%,-25%,-9
N#CCCn1c(=O)c(-c2cc(F)cc(F)c2)nc2cnc(OCc3ccccc3)nc21,nt,-11%,nt,nt,nt,nt
SMILES,PGK inhibitor,GCN5L2 inh,KCNH2 3.1 block,Pin1 inh,RGS4 inh,KCNH2 WT inh
COc1ccc(C(=O)N2CCN(c3ccc(NC(=O)c4cccs4)cc3)CC2)cc1,1%,0%,-92*,9%,-15%,12
COc1ccc(C(=O)NC2CC2)cc1OC1CCN(Cc2ccccc2)CC1,-1%,2%,nt,6%,-7%,-23
Cc1cc(NC(=O)c2cc(-c3ccccc3C)nc3ccccc23)no1,5%,-4%,21,-13%,-3%,4
CCC(Cn1nnc2ccccc2c1=O)NC(=O)Nc1cc(OC)cc(OC)c1 (configuration not stated),-6%,-7%,nt,-4%,13%,nt
CCCCCCCCCCCCCCC(C(=O)O)C(O)(CC(=O)OC)C(=O)O (configuration not stated),nt,13µM*,nt,nt,nt,nt
CCN(CC)CCOC(=O)c1ccc(NC(=O)c2nn(-c3ccc(C)cc3)c(=O)c3c2c2ccccc2n3C)cc1,-4%,-5%,nt,?,-17%,nt
CCCCCn1c(CN2CCN(c3ccc(OC)cc3)CC2)nc2c1c(=O)[nH]c(=O)n2C,i,5%,nt,-7%,-25%,nt
Fc1cccc(-c2cc3nc4c(c(NCc5ccco5)n3n2)CCCC4)c1,-11%,0%,-78*,31%,-30%,-10
CCCCc1nc2cc(C(=O)N3CCN(c4nc(C)cnc4C)CC3)ccc2o1,-4%,1%,-77*,-7%,24%[56.9 µM],-5
O=C(COC(=O)C1CC2C=CC1C2)Nc1cccc(S(=O)(=O)N2CCOCC2)c1 (configuration not stated),-2%,-3%,-104*,-2%,-39%,2
CCCNC(=O)c1ccc(N2CCC3(CC2)CC(c2ccccc2)=NO3)c(N)c1,-11%,-1%,-2,1%,13%,-4
Cn1c(Cl)c(/C=N/OC(=O)C2CC2)c2ccccc21,6%,-4%,-92*,2%,8%,3
CN/N=C(\Cc1nc2ccccc2[nH]1)c1ccc([N+](=O)[O-])cc1,-1%,-6%,-75*,1%,-44%,?
CNc1c(NC(=O)c2cc(OC)cc(OC)c2)c(=O)oc2ccccc12,-3%,-1%,nt,-1%,-12%,nt
CC(=O)c1ccc(NC(=O)C2CC(c3ccc(F)cc3)=NO2)cc1 (configuration not stated),i,36%,-97*,-3%,-1%,-5
CCc1ccc(CN(Cc2cn[nH]c2-c2ccc(OC)cc2)C(=O)Nc2ccc(Br)cc2)cc1,i,-4%,nt,6%,5%,nt
Cc1ccc(NNS(=O)(=O)c2ccc(C)cc2)cc1,-7%,35µM*,-19,4%,-108%[11.4 µM],3
